Measurements as given in the supplement of paper PMC4166925.
± gives the standard deviation of the averaged measurements. Whole data set: some 33,000 sequences, median “E-score (dimensionless, -0.5 to 0.5)” near -0.046, cut for the highest 2% near 0.36. This excerpt belongs to a sample that is enriched for the highest values.

What follows are sequences tested on T1, SpTbr T-box DNA-binding domain (GST fusion) (assay: PBM E-score of 8-mer (E-score (dimensionless, -0.5 to 0.5)); Tbr is Tbrain of the sea star Patiria miniata (Pm) or the sea urchin Strongylocentrotus purpuratus (Sp); higher = stronger binding preference). Conditions: the construct has about 5 more residues each side.
T1 sequence: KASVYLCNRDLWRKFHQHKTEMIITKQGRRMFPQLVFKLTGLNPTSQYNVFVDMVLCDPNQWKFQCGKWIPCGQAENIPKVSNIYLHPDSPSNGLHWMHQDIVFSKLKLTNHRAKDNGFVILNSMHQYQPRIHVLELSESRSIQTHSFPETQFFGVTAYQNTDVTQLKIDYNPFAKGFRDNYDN
How it was run: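 Universal Agilent oligonucleotide arrays, made double-stranded by primer extension, were incubated with 200 nM GST-fused Tbr T-box DNA-binding domain in PBS (pH 7.5). The protein was expressed in BL21 E. coli at 20 °C and purified by glutathione affinity chromatography. After scanning and quantification, the Universal PBM Analysis Suite assigned an enrichment E-score to each ungapped 8-mer, averaged over duplicate arrays.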

Sequence | PBM E-score of 8-mer
AACCTCCC | -0.0867 ± 0.0052
CCTCCACG | 0.0268 ± 0.029
CAGCTAGG | 0.101 ± 0.087
CAGTGTGC | 0.106 ± 0.0063
ACCGTCTA | -0.0953 ± 0.012
GCACGTGC | 0.312 ± 0.081
TACCTTGA | 0.01 ± 0.065
CTGCTAAA | 0.0425 ± 0.15
ATGTTGGG | -0.0592 ± 0.0084
CGTGTGAC | 0.399 ± 0.012
CACACATG | 0.383 ± 0.021
ATACTTGG | -0.22 ± 0.046
AACCTAGG | -0.0376 ± 0.091
ATCACACA | 0.425 ± 0.017
AAGTGCTC | 0.118 ± 0.051
CGGACAAA | -0.0576 ± 0.039
ATTTCACA | 0.4303 ± 0.0022
AGTAAATA | -0.121 ± 0.066
ACACACTC | 0.307 ± 0.019
ACACATAT | 0.407 ± 0.0072
CTGTGTGA | 0.341 ± 0.0081
AAGGTGCC | 0.364 ± 0.0073
GAGTGTCC | 0.0603 ± 0.01
CGAACACC | 0.321 ± 0.011
CTTTCTAA | -0.187 ± 0.023

Sequence | PBM E-score of 8-mer
CTGTCAGA | 0.207 ± 0.025
GACGCCTC | 0.328 ± 0.017
CGTGTAAA | 0.296 ± 0.027
GCGAGAAA | 0.342 ± 0.0013
ATCGTACC | -0.157 ± 0.03
CTCGCGCA | 0.248 ± 0.021
ACGACAAC | 0.2279 ± 0.0012
ATTCCCAA | -0.227 ± 0.012
CGTTCACC | 0.0843 ± 0.012
ACCCTTGA | -0.0396 ± 0.029
CTCGCGCC | 0.412 ± 0.031
AGTTCTGA | -0.131 ± 0.043
CATTTTCA | 0.0656 ± 0.088
AACCTCAA | -0.158 ± 0.018
CCTCGTAC | -0.22 ± 0.0077
CCCAATGA | -0.198 ± 0.013
GGTGAGGA | 0.384 ± 0.0073
ACTACTCC | -0.139 ± 0.024
CAGGTCGC | 0.225 ± 0.038
AATGCGAT | 0.0396 ± 0.031
AGCCAACT | -0.173 ± 0.045
ATCGCGCG | 0.337 ± 0.004
CTTCGCTC | -0.00285 ± 0.036
GATAACAC | 0.414 ± 0.022
GGATAGAC | -0.202 ± 0.041

Sequence | PBM E-score of 8-mer
CACTTGTA | 0.116 ± 0.046
GTGGCCGA | 0.0547 ± 0.071
AGGTGACC | 0.151 ± 0.0043
CATGACAC | 0.3587 ± 0.0021
AAAGTGAA | -0.017 ± 0.029
CTTCGCGC | 0.407 ± 0.032
CTGTCACC | 0.396 ± 0.0078
AGTCCTGG | -0.262 ± 0.021
CACCAAGC | 0.129 ± 0.017
CATGCCCC | -0.219 ± 0.047
CAGTCCAC | 0.192 ± 0.026
ATTCACTG | 0.0169 ± 0.045
ACTGGGCT | -0.25 ± 0.058
GGTCTCAC | 0.3458 ± 0.0029
AACGCATG | 0.0228 ± 0.0081
GAATCTTA | -0.197 ± 0.05
CCGTGAGA | 0.143 ± 0.015
ACACTTAG | 0.383 ± 0.038
TACTTCGA | -0.0694 ± 0.013
CTGTTAGA | 0.11 ± 0.12
ACGGTGAG | 0.0305 ± 0.02
GCAGCCCC | -0.15 ± 0.027
GCACCTGC | 0.388 ± 0.024
ACTTGCTG | -0.0473 ± 0.073
ATGTGTCA | 0.4671 ± 0.00078

Sequence | PBM E-score of 8-mer
AGTGCTAA | 0.412 ± 0.015
CTTCACTA | 0.0992 ± 0.0044
AGGTGCCG | 0.421 ± 0.0055
AGGGCTGG | -0.253 ± 0.011
AGCGTCAA | 0.317 ± 0.0075
AGTCACGC | 0.3794 ± 0.0033
ACCTGTGA | 0.3985 ± 0.0028
ATTCACGG | 0.259 ± 0.00064
ACTTGTGG | 0.205 ± 0.00054
CGCGAACA | 0.36 ± 0.019
GATCTCAA | 0.0536 ± 0.028
AAAGTGTA | 0.112 ± 0.073
AGAAGGTC | -0.2756 ± 0.0017
AACACCGC | 0.299 ± 0.018
AAGTGGGG | 0.177 ± 0.0055
AGCCAGAA | -0.268 ± 0.024
AACGCCTG | 0.292 ± 0.006
GAACTTGA | -0.0691 ± 0.0032
AAGTGCGC | 0.194 ± 0.018
CGTGCGGA | 0.147 ± 0.028
TAAGGCTA | -0.149 ± 0.077
AGCTGTCG | 0.263 ± 0.013
GTCACAAA | 0.125 ± 0.032
TAATATTA | -0.13 ± 0.033
AGGCATTG | -0.17 ± 0.042

Sequence | PBM E-score of 8-mer
GCGCTAAA | 0.338 ± 0.014
GCTGTGAA | 0.4045 ± 0.0013
AGTCTACG | -0.209 ± 0.008
CACCTGTC | 0.431 ± 0.019
CGCATAGA | -0.0202 ± 0.12
CGTAACAC | 0.3104 ± 0.0022
ACTCACAG | 0.313 ± 0.011
GTGCCAAA | 0.403 ± 0.0099
GATTTTGA | -0.0555 ± 0.0057
AACAATGC | -0.018 ± 0.0069
CCACCTTA | 0.213 ± 0.01
ACGGTTAC | -0.0916 ± 0.0079
ATAACGCC | 0.28 ± 0.032
CGTGTCGC | 0.254 ± 0.045
GACACTGA | 0.093 ± 0.019
TGTGCGAA | 0.458 ± 0.0092
ATCGCGAT | 0.364 ± 0.011
CGTGTCAG | 0.25651 ± 0.00017
ATGTGAGC | 0.06995 ± 0.00026
CGTAGGAA | -0.00351 ± 0.079
GATTGTCA | 0.248 ± 0.0068
AATCTCAT | -0.0127 ± 0.017
CTCACTGC | 0.0922 ± 0.076
GAGGACAC | 0.155 ± 0.015
GCCGGATA | -0.321 ± 0.0046

Sequence | PBM E-score of 8-mer
CGCGAACC | 0.375 ± 0.013
CTCACCAA | 0.133 ± 0.059
AACCTATA | -0.123 ± 0.024
GGATACAA | 0.0747 ± 0.011
CCACTGCG | 0.0281 ± 0.049
CGTTGACC | 0.0141 ± 0.0079
GACACCAC | 0.367 ± 0.039
ACACATAG | 0.306 ± 0.018
AGAAGGTA | -0.167 ± 0.031
CAAAAAAA | -0.1537 ± 0.00074
TGAGATAA | 0.0687 ± 0.09
CGAGATCG | 0.175 ± 0.058
AGGTTGAT | -0.0456 ± 0.014
CTTCACGC | 0.409 ± 0.01
AGGTCAAT | -0.202 ± 0.093
CAGGTGAA | 0.199 ± 0.031
AAGAATTC | -0.22 ± 0.027
AAATTCTG | -0.136 ± 0.06
CTTGACAA | 0.323 ± 0.011
CTTCACGA | 0.167 ± 0.043
ACGTGGGG | -0.127 ± 0.012
CCACACCG | 0.226 ± 0.071
TCGCACCA | 0.434 ± 0.023
ACGTGACA | 0.3127 ± 0.0018
ACACACCG | 0.224 ± 0.013

Sequence | PBM E-score of 8-mer
AGTTGTGA | 0.407 ± 0.0049
AACACCAA | 0.356 ± 0.012
CCCCTCGG | -0.255 ± 0.051
GCTTGTGA | 0.202 ± 0.074
AGTTAGCG | 0.304 ± 0.0085
CATGCTAA | 0.0578 ± 0.029
GCATGTCC | -0.0875 ± 0.095
GACCTCCC | -0.159 ± 0.12
ACGATCTC | 0.0369 ± 0.034
CACTCTCC | 0.0753 ± 0.021
GGTGACAA | 0.459 ± 0.011
GAACTCGA | 0.194 ± 0.051
ATGTGTTA | 0.444 ± 0.015
AGTAGGTC | -0.0701 ± 0.038
GGTGTTGA | 0.4631 ± 0.0038
ACACCTGA | 0.4627 ± 0.0023
GACCTTGC | -0.153 ± 0.0056
CTTTTCGA | -0.087 ± 0.018
AATTCGCG | 0.279 ± 0.02
CACGTTGC | 0.101 ± 0.025
CTATCCTA | -0.171 ± 0.0083
CGTGAACC | 0.353 ± 0.018
AATTGGGA | -0.0875 ± 0.07
CGGGGGAC | -0.117 ± 0.088
GTTTCAAA | -0.327 ± 0.079
